The panel holds about 79,000 compounds, 15% with a hit somewhere; the sample as a whole holds those more often. Calls of active or inactive are those of the source. Rule as the data show it: active = growth inhibition above about 70%; inactive = the rest.
Assays:
[1] = NCI Yeast Anticancer Drug Screen. Data for the rad52 strain (AID 147);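 also: 0% = growth of vehicle-treated control cultures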; conditions: S. cerevisiae rad52 mutant growth inhibition, hits give high values
Procedure, shortened: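 Compounds are applied to a genetically defined yeast strain lacking normal DNA damage repair, and inhibition of growth is expressed relative to cultures given vehicle only.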

[2] = NCI Yeast Anticancer Drug Screen. Data for the wt1 strain (AID 149);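 also: 0% = growth of vehicle-treated wt1 cultures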; conditions: S. cerevisiae wt1 strain (SPY 50644) growth inhibition, hits give high values
Procedure, shortened: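 The wt1 strain was treated with compounds, and growth was compared with vehicle-treated cultures to give inhibition.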

[3] = NCI Yeast Anticancer Drug Screen. Data for the rad50EPP+ strain (AID 151);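 also: 0% = growth of vehicle-treated control cultures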; conditions: S. cerevisiae rad50 mutant strain, hits give high values
Procedure, shortened: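 Compounds were applied to the rad50EPP+ yeast strain, which bears a defined DNA repair alteration, and growth inhibition was determined relative to vehicle-treated cultures.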

[4] = NCI Yeast Anticancer Drug Screen. Data for the mgt1 strain (AID 153); conditions: S. cerevisiae mgt1 mutant growth inhibition, hits give high values
Procedure, shortened: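 Strain: mgt1 yeast, one of a set carrying defined DNA damage repair or cell cycle control alterations. Compound-treated growth compared with vehicle.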

[5] = NCI Yeast Anticancer Drug Screen. Data for the rad50 strain (AID 155);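 also: 0% = growth of vehicle-only cultures of the same strain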; conditions: S. cerevisiae rad50 strain growth inhibition, hits give high values
Procedure, shortened: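 Cells are treated with compound, grown, and their growth is then scored against vehicle-only cultures of the same repair-deficient yeast strain.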

[6] = NCI Yeast Anticancer Drug Screen. Data for the mec2-1 strain (AID 157); conditions: S. cerevisiae mec2-1 strain, hits give high values
Procedure, shortened: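 Strain: mec2-1 (DNA repair/cell cycle alteration). Compound exposure, then growth measured; inhibition expressed relative to vehicle.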

[7] = NCI Yeast Anticancer Drug Screen. Data for the rad14 strain (AID 159);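 also: 0% = growth of vehicle-treated control cultures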; conditions: S. cerevisiae rad14 strain growth inhibition, hits give high values
Procedure, shortened: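 Readout: yeast growth inhibition, referenced to vehicle-only cultures. Strain bears a defined alteration in DNA damage repair.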

[8] = NCI Yeast Anticancer Drug Screen. Data for the sgs1 mgt1 strain (AID 161);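 also: 0% = growth of cultures given vehicle only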; conditions: S. cerevisiae sgs1 mgt1 strain, hits give high values
Procedure, shortened: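 Genetically altered yeast, compound exposure, growth inhibition relative to vehicle.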

[9] = NCI Yeast Anticancer Drug Screen. Data for the cln2 rad14 strain (AID 165);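 also: 0% = growth equal to vehicle treated cultures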; conditions: S. cerevisiae cln2 rad14 strain, hits give high values
Procedure, shortened: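 Compounds are applied to the cln2 rad14 yeast strain, and growth is then compared with that of vehicle-treated cultures to give inhibition.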

[10] = NCI Yeast Anticancer Drug Screen. Data for the bub3 strain (AID 167); conditions: S. cerevisiae bub3 mutant strain, hits give high values
Procedure, shortened: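 Part of a panel of yeast mutants defective in DNA damage repair or cell cycle regulation. Each strain is grown with compound, and inhibition is calculated relative to solvent-treated cultures.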

[11] = NCI Yeast Anticancer Drug Screen. Data for the mlh1 strain (AID 171);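 also: 0% = growth of vehicle-treated control cultures of the same strain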; conditions: S. cerevisiae mlh1 strain growth inhibition, hits give high values
Procedure, shortened: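 Growth of the mutant yeast strain after compound exposure, expressed as inhibition relative to vehicle-only controls.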

[12] = NCI Yeast Anticancer Drug Screen. Data for the sgs1 strain (AID 173);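 also: 0% = growth of vehicle-only control cultures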; conditions: S. cerevisiae sgs1 mutant, hits give high values
Procedure, shortened: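 Growth of a yeast strain bearing a defined genetic alteration is measured after compound treatment. Inhibition is expressed relative to vehicle-only controls.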

[13] = NCI Yeast Anticancer Drug Screen. Data for the mlh1 rad18 strain (AID 175); conditions: S. cerevisiae mlh1 rad18 strain growth inhibition, hits give high values
Procedure, shortened: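 Read-out is yeast growth inhibition, calculated against vehicle-only controls. The compound was applied to a strain engineered with DNA damage repair alterations.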

[14] = NCI Yeast Anticancer Drug Screen. Data for the rad18 strain (AID 177); conditions: S. cerevisiae rad18 mutant growth inhibition, hits give high values
Procedure, shortened: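 Growth of the mutant yeast strain after compound exposure, normalised to vehicle-only cultures.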

[15] = at 5.0 µM (retest, dose inferred, filed as 0.5)
[16] = at 50.0 µM (retest, dose inferred, filed as 5.0)

Measured: growth inhibition

Cc1cccc(C(C)(C)C)c1NC(=O)C(C#N)C1=C(Cl)C(=O)c2ccccc2C1=O (stereo not drawn)
active: [1]; at 33.0 µM 97% | [1]; at 100.0 µM 98% | [2]; at 33.0 µM 98% | [2]; at 100.0 µM 98% | [3]; at 11.0 µM 99% | [3]; at 33.0 µM 99% | [3]; at 100.0 µM 98% | [4]; at 33.0 µM 98% | [4]; at 100.0 µM 97% | [5]; at 11.0 µM 70% | [5]; at 33.0 µM 98% | [5]; [16] 97% | [5]; at 50.0 µM 91% | [5]; at 100.0 µM 96% | [6]; at 11.0 µM 95% | [6]; at 33.0 µM 95% | [6]; [16] 98% | [6]; at 50.0 µM 90.5% | [6]; at 100.0 µM 97% | [7]; at 11.0 µM 76% | [7]; at 33.0 µM 98% | [7]; at 100.0 µM 97% | [8]; [16] 98% | [8]; at 50.0 µM 89.5% | [9]; [16] 97% | [9]; at 50.0 µM 88.7% | [10]; at 11.0 µM 76% | [10]; at 33.0 µM 98% | [10]; [16] 98% | [10]; at 50.0 µM 92.3% | [10]; at 100.0 µM 96% | [11]; at 33.0 µM 99% | [11]; at 100.0 µM 98% | [12]; at 33.0 µM 98% | [12]; at 100.0 µM 97% | [13]; [16] 97% | [13]; at 50.0 µM 89.5% | [14]; at 33.0 µM 98% | [14]; at 100.0 µM 97%
inactive: [1]; at 1.2 µM 6% | [1]; at 3.7 µM 36% | [1]; at 11.0 µM 52% | [2]; at 1.2 µM -10% | [2]; at 3.7 µM 10% | [2]; at 11.0 µM 21% | [3]; at 1.2 µM 14% | [3]; at 3.7 µM 67% | [4]; at 1.2 µM 19% | [4]; at 3.7 µM 32% | [4]; at 11.0 µM 49% | [5]; at 1.2 µM 4% | [5]; at 3.7 µM 24% | [5]; [15] -1% | [6]; at 1.2 µM 14% | [6]; at 3.7 µM 46% | [6]; [15] -4% | [7]; at 1.2 µM 4% | [7]; at 3.7 µM 16% | [8]; [15] 46% | [9]; [15] 19% | [10]; at 1.2 µM 14% | [10]; at 3.7 µM 11% | [10]; [15] 39% | [11]; at 1.2 µM 17% | [11]; at 3.7 µM 22% | [11]; at 11.0 µM 56% | [12]; at 1.2 µM -2% | [12]; at 3.7 µM 9% | [12]; at 11.0 µM 45% | [13]; [15] 11% | [14]; at 1.2 µM -6% | [14]; at 3.7 µM 34% | [14]; at 11.0 µM 59%

From PubChem BioAssay (NCI)
